The source of these data is PubChem BioAssay (EPA / NIEHS).

The term AC50 denotes the concentration at which the activity in the assay is half-maximal.

Assay [1] in a line: ATG_CRE_CIS: Attagene CIS-FACTORIAL HepG2 Assay for human cAMP Responsive Element (CRE) binding protein 3 (AID 2282926). As to conditions: HepG2 CRE cis-reporter, Attagene multiplexed mRNA; actives raise or lower the signal. Summed up:
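We dosed HepG2 cells bearing multiple cis-promoter reporter units for 24 h and measured reporter mRNA by RT-PCR with capillary electrophoresis detection. Bidirectional concentration-response fitting used DMSO as negative control.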

Assay [2] concerns the target CCAAT/enhancer-binding protein beta (Homo sapiens) (UniProt P17676). Put plainly: ATG_C_EBP_CIS: Attagene CIS-FACTORIAL HepG2 Assay for human CCAAT/Enhancer Binding Protein (C/EBP) beta (AID 2282927). As to conditions: HepG2 Attagene cis-factorial transcription factor reporter; actives raise or lower the signal. In short, it runs like this: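 Transiently transfected HepG2 (MRTU library, endogenous TF-driven promoters); 24 h dosing; total RNA → oligo(dT) RT → PCR → 6-FAM primer extension → HpaI digest → CE; fit bidirectionally vs DMSO.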

Assay [3] is described as follows: ATG_CMV_CIS: Attagene CIS-FACTORIAL HepG2 Assay for human CMV (Internal Marker) (AID 2282928).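 Further: endpoint acts as a background internal control marker rather than a target.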 As to conditions: HepG2 CMV promoter reporter, transcription factor profiling; actives raise or lower the signal. In short, it runs like this: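 After transient transfection of HepG2 with reporter transcription units driven by cis-regulatory promoters, cells receive test chemical for 24 h. Labeled reporter amplicons, digested with HpaI, are sized and quantified by capillary electrophoresis against DMSO.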

Assay [4] is described as follows: ATG_DR4_LXR_CIS: Attagene CIS-FACTORIAL HepG2 Assay for human Liver X Receptor (LXR), DR4 submotif (AID 2282929). As to conditions: HepG2 Attagene DR4 cis-reporter, mRNA transcription; actives raise or lower the signal. Summed up:
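DR4 cis-reporter in HepG2, 24 h exposure. Detection: RT-PCR, 6-FAM labelling, CE fragment analysis. Endpoint fitted bidirectionally, DMSO = baseline.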

The target in assay [5] is Aryl hydrocarbon receptor (Homo sapiens) (UniProt P35869). Put plainly: ATG_Ahr_CIS: Attagene CIS-FACTORIAL HepG2 Assay for human Aryl Hydrocarbon Receptor (Ahr) (AID 2282930). As to conditions: HepG2 AhR cis-factorial reporter transcription; actives raise or lower the signal. In short, it runs like this:
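Read-out: reporter mRNA quantified by RT-PCR with fluorescent primer extension and capillary electrophoresis. Human HepG2 liver cells carried transfected cis-promoter reporter units and were exposed to chemical for 24 h; gain or loss fitted relative to DMSO.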

Assay [6] in a line: ATG_AP_1_CIS: Attagene CIS-FACTORIAL HepG2 Assay for human Activator Protein 1 (AP-1) (AID 2282931). As to conditions: HepG2 Attagene cis-factorial AP-1 reporter mRNA; actives raise or lower the signal. Summed up:
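Cis-regulated reporter units transiently expressed in HepG2 report endogenous transcription-factor activity. Signal: reporter mRNA at 24 h, via RT-PCR and fluorescent capillary electrophoresis. Endpoint derived by bidirectional fitting, DMSO as negative control.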

A short description of assay [7]: ATG_AP_2_CIS: Attagene CIS-FACTORIAL HepG2 Assay for human Activator Protein 2 (AP-2) (AID 2282932). As to conditions: HepG2 AP-2 cis-reporter, Attagene transcription factor profiling; actives raise or lower the signal. In short, it runs like this:
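Multiplexed mRNA reporter assay in HepG2: cis-regulated units report endogenous factor activity after 24 h treatment. Fluorescence from capillary electrophoresis of RT-PCR products gives the signal, with DMSO as baseline.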

Assay [8] in a line: ATG_BRE_CIS: Attagene CIS-FACTORIAL HepG2 Assay for human Bone Morphogenetic Protein (BMP) Response Element (BRE) (AID 2282933). As to conditions: HepG2 BMP response element reporter, Attagene transcription factor profiling; actives raise or lower the signal. In short, it runs like this: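 Transient MRTU transfection of human HepG2 liver cells; 24 h compound treatment; total RNA isolated, reverse-transcribed, PCR-amplified, 6-FAM labelled, HpaI-cut, capillary electrophoresis. DMSO = negative control/baseline, bidirectional fit.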

In assay [9] the target is Retinoic acid receptor alpha (Homo sapiens) (UniProt P10276). Put plainly: ATG_DR5_RAR_CIS: Attagene CIS-FACTORIAL HepG2 Assay for human Retinoic Acid Receptor Alpha (RARE), DR5 submotif (AID 2282934).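 On AC50: reporter responds to endogenous RAR alpha beta and gamma in HepG2 not RARA alone.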 As to conditions: HepG2 Attagene cis-factorial RARE DR5 reporter, mRNA; actives raise or lower the signal. In short, it runs like this: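 Read-out: DR5-driven reporter transcript measured by RT-PCR, 6-FAM primer extension, HpaI digest and capillary electrophoresis. Human HepG2 liver cells carry transiently transfected cis-element reporter constructs; dosing lasts 24 h. Gain or loss of signal fitted against DMSO baseline.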

The source made the active and inactive calls. How the source made its calls: active means hit-call score of the fitted dose curve at least 0.9, where 1 is the maximum; inactive means score below 0.9.

Sequence of CCAAT/enhancer-binding protein beta (Homo sapiens) (P17676 whole entry, looked up): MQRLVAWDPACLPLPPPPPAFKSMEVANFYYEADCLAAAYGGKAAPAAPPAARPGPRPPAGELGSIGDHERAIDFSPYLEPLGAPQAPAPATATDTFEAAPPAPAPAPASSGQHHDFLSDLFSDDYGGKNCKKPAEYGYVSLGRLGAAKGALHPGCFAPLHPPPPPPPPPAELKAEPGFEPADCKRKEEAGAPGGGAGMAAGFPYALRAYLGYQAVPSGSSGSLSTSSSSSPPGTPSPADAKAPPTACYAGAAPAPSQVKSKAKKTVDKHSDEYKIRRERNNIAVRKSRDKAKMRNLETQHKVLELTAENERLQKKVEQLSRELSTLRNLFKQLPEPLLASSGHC
Sequence of Retinoic acid receptor alpha (Homo sapiens) (P10276 whole entry, looked up): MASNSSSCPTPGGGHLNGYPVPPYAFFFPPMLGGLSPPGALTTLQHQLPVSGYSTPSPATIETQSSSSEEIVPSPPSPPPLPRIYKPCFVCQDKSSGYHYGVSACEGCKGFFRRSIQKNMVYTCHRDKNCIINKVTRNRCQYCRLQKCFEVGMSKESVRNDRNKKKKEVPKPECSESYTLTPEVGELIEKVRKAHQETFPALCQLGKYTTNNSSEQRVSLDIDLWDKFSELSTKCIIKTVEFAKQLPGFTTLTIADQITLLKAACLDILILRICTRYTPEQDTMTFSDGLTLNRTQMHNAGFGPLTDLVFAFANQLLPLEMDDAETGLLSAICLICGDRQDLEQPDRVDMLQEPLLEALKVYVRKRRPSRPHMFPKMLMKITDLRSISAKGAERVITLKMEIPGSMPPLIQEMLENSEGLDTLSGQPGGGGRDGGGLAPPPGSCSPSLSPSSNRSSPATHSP
Sequence of Aryl hydrocarbon receptor (Homo sapiens) (P35869 whole entry, looked up): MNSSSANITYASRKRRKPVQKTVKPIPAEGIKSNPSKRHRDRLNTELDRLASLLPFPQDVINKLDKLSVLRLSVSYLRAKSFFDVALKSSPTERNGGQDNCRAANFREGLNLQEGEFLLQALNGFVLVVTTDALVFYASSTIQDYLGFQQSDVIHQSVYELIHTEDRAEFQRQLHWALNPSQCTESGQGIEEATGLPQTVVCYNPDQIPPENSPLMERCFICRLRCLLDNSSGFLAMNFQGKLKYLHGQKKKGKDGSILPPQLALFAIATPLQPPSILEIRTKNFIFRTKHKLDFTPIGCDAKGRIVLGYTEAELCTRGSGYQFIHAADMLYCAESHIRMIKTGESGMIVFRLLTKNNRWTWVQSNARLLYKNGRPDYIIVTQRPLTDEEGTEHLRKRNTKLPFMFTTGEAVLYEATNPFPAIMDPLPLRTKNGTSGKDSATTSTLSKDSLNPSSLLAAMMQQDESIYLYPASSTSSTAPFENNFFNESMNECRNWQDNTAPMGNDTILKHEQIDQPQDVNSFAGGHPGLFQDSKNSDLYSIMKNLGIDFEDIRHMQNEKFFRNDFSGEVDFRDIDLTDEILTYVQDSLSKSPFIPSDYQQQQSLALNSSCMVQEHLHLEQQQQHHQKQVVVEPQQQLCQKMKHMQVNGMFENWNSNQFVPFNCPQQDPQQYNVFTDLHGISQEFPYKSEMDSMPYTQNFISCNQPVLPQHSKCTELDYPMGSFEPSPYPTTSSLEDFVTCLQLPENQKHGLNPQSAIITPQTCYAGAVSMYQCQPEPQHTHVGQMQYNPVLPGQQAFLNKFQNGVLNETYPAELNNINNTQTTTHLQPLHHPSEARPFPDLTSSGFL

In the case of `CC1=CCC(C(C)(C)O)CC1` (stereo not drawn), the outcome in assay [1], in assay [2], in [3], in assay [4], in [5] and in assay [6] was inactive. The compound was called inactive in [7] and in [8].

Take `C=CC(=O)OCC(CO)(COC(=O)C=C)COC(=O)C=C`: the AC50 in assay [1] was 163 µM (active); in assay [3], 5.31 µM (active); in [4], 18 µM (active); in [6], 100 µM (active); in assay [7], 27.8 µM (active); in assay [8], 100 µM (active). Further, the outcome in assay [2] and in assay [5] was inactive.

For the compound `COc1ccccc1O`, the outcome in [1], in assay [2], in assay [3], in [4], in assay [5] and in assay [6] was inactive. For the same compound, the outcome in assay [7] and in [8] was inactive.

As to `N#CCCNCCC#N`, the outcome in [1], in assay [2], in assay [3], in [4], in [5] and in assay [6] was inactive. Also, the outcome in assay [7] and in assay [8] was inactive.

Regarding `C=C/C(C)=C/C/C=C(\C)CCC=C(C)C`, the outcome in assay [1], in [2], in assay [3], in [4], in [5] and in assay [7] was inactive. In assay [8], the compound was called inactive. Further, the AC50 in assay [6] was 125 µM (active).

`C[N+](C)(C)CCO`: the outcome in [1], in [2], in [3], in assay [4], in assay [5] and in assay [6] was inactive. In addition, the compound was called inactive in [7] and in assay [8].

For the compound `C=CCOCC(O)CO` (stereo not drawn), the compound was classed as inactive in assay [1], in assay [3], in assay [4], in [5], in assay [6] and in [7]. Also, the outcome in [8] was inactive. Further, the AC50 in assay [2] is 100 µM (active).

As for `CC(=O)OC(C)(C)C`, the outcome in assay [1], in assay [2], in assay [3], in [4], in assay [5] and in assay [6] was inactive. The call in assay [7] and in [8] was inactive.

As to `CCCCCCCCCOS(=O)(=O)O`, the outcome in assay [1], in [2], in [3], in assay [5], in [6] and in assay [7] was inactive. Further, the call in assay [8] was inactive. Also, the AC50 in [4] is 78.7 µM (active).

Consider `CC=CC(=O)C1=C(C)C=CCC1(C)C`, for which the result in assay [1], in [2], in assay [3], in [4], in assay [5] and in assay [6] was inactive. Also, the compound was classed as inactive in assay [7] and in assay [8].

On to `CCCc1ccc(N)cc1`, for which the call in assay [1], in assay [2], in assay [3], in [4], in assay [5] and in assay [6] was inactive. In addition, the result in assay [7] and in assay [8] was inactive.

On to `CC/C=C\CCOC(C)OCC` (stereo not drawn), for which the call in [1], in [2], in [3], in assay [4], in assay [5] and in [6] was inactive. Also, the result in assay [7] and in assay [8] was inactive.

With `CCCCCCC(O)CCOC(C)=O` (stereo not drawn), the compound was called inactive in assay [1], in [2], in assay [3], in [4], in [5] and in assay [6]. In addition, the outcome in assay [7] and in [8] was inactive.

In the case of `C[C@H](CCC(=O)O)[C@H]1CC[C@H]2[C@@H]3CC[C@@H]4C[C@H](O)CC[C@]4(C)[C@H]3CC[C@]12C`, the outcome in assay [1], in assay [3] and in assay [6] was inactive. Besides, the AC50 in assay [2] is 62.7 µM (active); in assay [4], 29.4 µM (active); in assay [5] it was 62.7 µM (active); in [7], 168 µM (active); in assay [8], 165 µM (active).

In the case of `CC(C)(C)c1ccc(S)cc1`, the result in assay [1], in assay [2], in assay [3], in assay [4], in [5] and in assay [6] was inactive. Further, the compound was called inactive in assay [7] and in assay [8].

As for `CC(CCO)CC(C)(C)C` (stereo not drawn), the compound was called inactive in assay [1], in [2], in assay [3], in [4], in assay [5] and in assay [6]. Besides, the result in assay [7], in assay [8] and in [9] was inactive.

With `CCCCCCCC1CCCC1=O` (stereo not drawn), the call in assay [1], in [2], in [3], in [4], in assay [5] and in [6] was inactive. Moreover, the compound was classed as inactive in assay [7], in assay [8] and in assay [9].

With `CCC(C)(C)c1cc(O)c(C(C)(C)CC)cc1O`, the AC50 was 5.39 µM (active) in [1], 19.8 µM (active) in assay [2], 54.3 µM (active) in [3] and 26.7 µM (active) in assay [4]. Further, the result in [5], in assay [6], in [7] and in [8] was inactive.

Take `C=C(C)C(=O)OCCN(C)C`: the compound was classed as inactive in assay [1], in assay [2], in assay [3], in assay [4], in assay [5] and in [6]. Further, the result in assay [7], in [8] and in assay [9] was inactive.

As for `C=CCCCCCCCCC(=O)OCC`, the compound was called inactive in [1], in assay [2], in assay [3], in [4], in assay [5] and in [6]. The outcome in [7] and in assay [8] was inactive.

For `Cc1cc(O)c2c(c1)C(=O)c1cc(O)cc(O)c1C2=O`, the AC50 was 8.7 µM (active) in assay [1]; 12.5 µM (active) in [2]; 44.8 µM (active) in assay [4]; 25.3 µM (active) in [5]; 9.2 µM (active) in [8]; 17.6 µM (active) in [9]. Besides, the outcome in assay [3], in assay [6] and in assay [7] was inactive.

With `COc1ccccc1NC(=O)CC(C)=O`, the outcome in [1], in [2], in [3], in assay [4], in assay [6] and in assay [7] was inactive. The compound was classed as inactive in assay [8] and in assay [9]. In addition, the AC50 in assay [5] was 34.8 µM (active).

On to `CC(C)Cc1ccccc1`, for which the result in [1], in [2], in assay [3], in [4], in assay [5] and in assay [6] was inactive. In addition, the call in [7], in assay [8] and in assay [9] was inactive.

Turning to `CCOCC(C)O` (stereo not drawn), the outcome in [1], in [2], in [3], in assay [4], in [5] and in assay [6] was inactive. The compound was classed as inactive in assay [7] and in assay [8].

As for `CCC(C)(C)C1CCC(=O)CC1`, the outcome in [1], in [2], in assay [3], in assay [4], in assay [5] and in [6] was inactive. Further, the compound was called inactive in assay [7], in [8] and in assay [9].

For `CCOC(=O)C=Cc1ccccc1`, the compound was classed as inactive in assay [1], in assay [2], in assay [3], in [4], in [5] and in [6]. Besides, the call in assay [7], in assay [8] and in assay [9] was inactive.

Turning to `C=COCC1CCC(COC=C)CC1` (stereo not drawn), the compound was classed as inactive in assay [1], in [2], in [3], in assay [4], in assay [5] and in [6]. The compound was called inactive in assay [7] and in [8].

Consider `O=C(O)CS`, for which the compound was classed as inactive in assay [1], in assay [2], in [3], in [4], in assay [5] and in assay [6]. Also, the compound was called inactive in [7], in [8] and in assay [9].
